Nrf2 activator: activates Nrf2 signaling; Potency, µM (top dose mostly 46.1 µM), inactives show top-dose activation, actives largely listed as activators; AID 624171; AREc32 ARE-luciferase reporter (MCF7-derived line), luminescence, 24 h; hit rate 0.31% among 410,000; also: potency is read from the fitted curve at half-maximal effect; % of control where 0% means no effect; nearly all actives have a fitted effect of over 65% in size
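AREc32_Fluc, 1000 cells/well, OPTI-MEM + 5% FBS, o/n 37 deg C 5% CO2; 23 nL cpd by pin tool, 24 hr; Steady-Glo 30 min RT, luminescence.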
ERG Ets-DNA blk: inhibitors of human ERG Ets domain-DNA interaction; fluorescence polarization, His-ERG Ets domain / labelled DNA; AID 624246; P11308; hit rate 0.028% among 370,000; Potency, µM (top dose mostly 76.9 µM), inactives show top-dose FP activity, negative = inhibition, hits mostly inhibitors; active = well fitted inhibition curve with a large enough effect in the polarisation, with a control signal flat; inconclusive = small, poorly fitted or top-dose-only effect, or effect the other way, or a change in a side signal; inactive = no such curve, though single readings can be large or run the other way; the % refers to the polarisation;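 also: polarization taken with two DNA probes labelled with fluorescein and Texas red; potency is read from the fitted curve at half-maximal effect; % of control where 0% means no effect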
Target sequence (P11308 whole entry, looked up, the tested form may be a part): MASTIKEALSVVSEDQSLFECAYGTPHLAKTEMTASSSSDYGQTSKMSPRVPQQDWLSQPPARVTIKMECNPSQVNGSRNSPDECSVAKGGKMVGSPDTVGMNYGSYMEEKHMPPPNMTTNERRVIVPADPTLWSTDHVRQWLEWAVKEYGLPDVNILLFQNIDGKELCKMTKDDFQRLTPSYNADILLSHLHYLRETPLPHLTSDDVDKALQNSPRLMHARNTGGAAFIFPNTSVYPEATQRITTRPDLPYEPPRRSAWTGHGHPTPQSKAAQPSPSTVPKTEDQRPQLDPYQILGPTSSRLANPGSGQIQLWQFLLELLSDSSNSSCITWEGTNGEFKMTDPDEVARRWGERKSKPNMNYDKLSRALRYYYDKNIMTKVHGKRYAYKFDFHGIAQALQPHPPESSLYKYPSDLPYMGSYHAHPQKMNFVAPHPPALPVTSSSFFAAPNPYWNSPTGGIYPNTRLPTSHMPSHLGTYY
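His-tagged ERG Ets domain (1 uM in the protein solution; 300mM KCl, 50mM Tris-HCl, 1mM EDTA, 1mM DTT, pH 7.5) received compound, then a probe mix of 5 nM fluorescein-DNA and 100nM Texas-615-DNA. Fluorescence polarization was read for both dyes.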
Nrf2 inh: blocks Nrf2 signaling. Potency, µM (doses to about 46 µM), for inactives: top-dose activity change, negative = inhibition, actives largely listed as inhibitors. A549 ARE-Fluc reporter, luciferase luminescence, 18-24 h. hit rate 2.1% among 360,000; also: potency is read from the fitted curve at half-maximal effect; % is scaled to controls: 0 for no effect and ±100 for the full control effect; nearly all actives have a fitted effect of over 60% in size
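Two sequential reads on A549 ARE_Fluc cells exposed to compound for 18-24 h: a CellTiter-Fluor fluorescence read for viability, then a luciferase luminescence read for Nrf2/ARE activity.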
LDHA block: blocks human lactate dehydrogenase A; purified LDHA, NADH/diaphorase-resazurin fluorescence; hits give low values; hit rate 0.15% among 480,000; activity change, % (values are at about 110 or 230 µM); P00338; in the data active = activity change below about -30%; inconclusive = mostly about -25% to -30%;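 also: plate controls were DMSO wells for no effect and wells without enzyme for full effect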
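Human LDH5 (2 nM) was incubated with 0.06 mM NADH and 0.2 mM pyruvate for 5 min at room temperature in Tris pH 7.4. Remaining NADH was coupled through diaphorase/resazurin, and resorufin fluorescence was read at 0 and 20 min.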
A549 viability: counter-screen for Nrf2 inhibitors: cytotoxicity in A549 cells | A549 ARE-Fluc cells, CellTiter-Fluor viability, 18-24 h | Potency, µM (highest dose often 46 µM), for the others: at the highest dose activity change, negative = cytotoxicity, usual class: inhibitors | hit rate 0.16% among 390,000 | AID 504648; also: potency is read from the fitted curve at half-maximal effect; % is scaled to controls: 0 for no effect and ±100 for the full control effect
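A549 ARE_Fluc cells in 5% FBS OPTI-MEM were exposed to compounds in concentration-response for 18-24 h at 37 deg C. Viability was read by CellTiter-Fluor fluorescence (Ex 405/Em 525) after 30 min, before the luciferase read.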
12-LOX inh: blocks human arachidonate 12S-lipoxygenase | P18054 | purified 12hLO, xylenol orange hydroperoxide absorbance | Potency, µM (top dose mostly 108 µM), without a hit: top-dose activity change, negative = inhibition, most hits filed as inhibitors | hit rate 1.1% among 580,000; also: potency is read from the fitted curve at half-maximal effect; % is scaled to controls: 0 for no effect and ±100 for the full control effect
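Hydroperoxide product was detected by ferrous iron/xylenol orange as the 573 to 405 nm absorbance ratio. Arachidonic acid at 40 uM (final) was turned over for 30 min at room temperature by 150 nM human 12hLO, pH 7.0 Hepes buffer, after 15 min compound preincubation.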
Active calls of the source: *; ? = inconclusive; nt = no result given; [ ] = dose if it differs, or a comment. Only some compounds are listed: those with a hit (about 2.7% of all), similar ones and a draw of the others. Unless noted, calls follow the shape of the dose curve; as a rule, active = well fitted curve in the direction sought with a large enough effect; inconclusive = small, poorly fitted or top-dose-only effect, or another doubt; inactive = no such curve, though single readings can be large; an effect the other way counts as inactive or inconclusive.

SMILES	Nrf2 activator	ERG Ets-DNA blk	Nrf2 inh	LDHA block	A549 viability	12-LOX inh
Oc1c(I)cc(Cl)c2cccnc12	-2%	0%	?	4	-10%	11µM*
CCCS(=O)(=O)c1c(S(=O)(=O)CCC)c2c(N)cccn2c1C(=O)c1ccc(Br)cc1	0%	3%	?	8	-15%	6.3µM*
O=C(OCc1cccc(Cl)c1)c1ccc(C2Nc3ccccc3S(=O)(=O)N2)cc1 (configuration not stated)	nt	nt	nt	-8	nt	27%
COCCCNC(=S)N1CCN(c2nc(-c3ccc(F)cc3)cs2)CC1	6%	10%	15µM*	0	-1%	17%
COCCCNC(=O)C[C@H]1C[C@H](C(=O)N2CCOCC2)[C@@]2(CCC3CCCC3)c3[nH]c4cc(-c5ccco5)ccc4c3CCN2C1=O	3%	-4%	-21%	-11	-11%	?
CCN(CC)c1ccc(S(=O)(=O)Nc2cc(Cl)ccc2Cl)cc1NC(=S)NC(=O)C1CCCC1	4%	-1%	18µM*	-7	-16%	?
CCOc1ccc(-n2cc(-c3ccccc3)c3c(NCC(OC)OC)ncnc32)cc1	nt	nt	nt	11	nt	11%
Cc1ccc(NC(=O)CSc2ccccc2)cc1S(=O)(=O)N1CCCCC1	0%	-8%	23µM*	-1	-9%	23%
Cc1nc2ccc(NC(=O)Cc3cccc(F)c3)cc2s1	1%	19%	14%	8	4%	4%
Cn1c(CSc2nc3ccc(Br)cc3[nH]2)nc2ccccc21	3%	nt	21µM*	-10	?	17%
COc1ccc(NC(=O)CC2C(=O)NCCN2C(=O)CN2CCN(c3ncccn3)CC2)cc1 (configuration not stated)	nt	nt	nt	-6	nt	1%
Cc1cccc(NC(=O)CNC(=O)CCc2nc3sc4c(c3c(=O)[nH]2)CCCC4)c1C	0%	25%	-6%	-2	1%	10µM*
CC(=O)c1ccc(NC(=O)/C=C/c2ccc(C)o2)cc1	16%	-4%	?	4	-12%	-15%
COc1ccc(N(C(=O)c2snc(C(N)=O)c2N)C(C(=O)NCc2ccccc2)c2ccc(O)cc2)cc1 (configuration not stated)	1%	4%	11%	-9	-3%	-6%
CC1=C(C(=O)OC(C)(C)C)C(/C(Cl)=C/c2ccccc2)NC(=O)N1 (configuration not stated)	nt	nt	nt	1	nt	-94%
CCN(CC)CCCNc1oc(-c2ccccc2)nc1C#N	nt	nt	nt	-3	nt	?
O=C(NCc1n[nH]c(=O)c2ccccc12)c1ccccc1Cl	nt	nt	nt	1	nt	1%
COc1ccc(/C=N/NC(=O)c2nn(-c3ccc(Cl)cc3)c(=O)c3c(N)scc23)cc1	-1%	2%	23%	15	1%	7.9µM*
Cc1ccc(-c2nc(CSCC(=O)N3CCN(c4ccccn4)CC3)c(C)o2)cc1	1%	17%	16µM*	-1	-19%	16%[57.4 µM]
CN(CCc1ccccn1)[C@H]1[C@@H]2OC[C@@H](O2)[C@@H](NCc2ccccn2)[C@@H]1O	nt	nt	nt	nt	nt	101%[176 µM]
CC(C)(C)c1ccc(-c2nc(-c3ccc(Br)o3)no2)cc1	nt	nt	nt	-31*	nt	15%
Cc1ccc(N2CN(CCCN3CCOCC3)Cn3c2nc(C)c(C)c3=O)cc1	nt	nt	nt	-5	nt	22%
COc1cc(C(=O)NC2CCCc3c2cnn3-c2ccccc2F)cc(OC)c1OC (configuration not stated)	2%	3%	6.5µM*	-4	-14%	17%
O=C(NC1CCCc2ccccc21)c1cn2ccccc2n1 (configuration not stated)	4%	-18%	20%	-3	2%	?
O=C(NCCCCc1ccccc1)c1nn(-c2ccccc2)nc1CO	-1%	-2%	23µM*	-5	-7%	-14%
CCCCCCC12C(=Cc3cc4c(cc31)OCCO4)c1cc(OC)c(OC)cc1C(CC(=O)O)N2C(=O)OC (configuration not stated)	nt	nt	nt	nt	nt	40µM*
Cc1ccc(-c2csc3ncnc(N4CCN(S(=O)(=O)c5ccc(C#N)cc5)CC4)c23)cc1	0%	nt	nt	-3	nt	-3%
